Results on two compounds are retold here after PubChem BioAssay AID1569 (National Center for Advancing Translational Sciences (NCATS), 2009).

Inconclusive results are not listed. The source made the active and inactive calls. Calls follow the shape of the dose curve; as a rule, active = well fitted inhibition curve with a large enough effect; inconclusive = small, poorly fitted or top-dose-only effect, or effect the other way, or another doubt; inactive = no such curve, though single readings can be large or run the other way.

The experiment in a line: Confirmation Concentration-Response Assay for lipid storage modulators. Also: nearly all actives have a fitted effect of over 80% in size. To be noted: Drosophila S3 cells, lipid droplet BODIPY/CellTracker ratio, 18-24 h. The source says: NIH Molecular Libraries Probe Production Centers Network [MLPCN] NIH Chemical Genomics Center [NCGC] MLPCN Grant: 1 R03 MH085686-01 Assay Submitter (PI): Beller, Mathias; Max-Planck-Institut fur Biophysikalische Chemie NCGC Assay Overview: Storing lipids as a reservoir for energy or the anabolism of elementary metabolites is a common feature of probably all cells and is conserved from bacteria to humans. The universal cellular lipid storage organelle is the so-called lipid storage droplet (LD). Although ubiquitous, LDs share a simple structure composed of a hydrophobic core that harbors the storage lipids, which is shielded by a droplet-specific phospholipid monolayer to which proteins are attached. […] Exo1 identified in the primary screen (AID 1519) and several analogs were measured in the lipid storage assay as 24-point concentration-response curves to confirm potency and SAR.
We dispensed 4 uL of cells at 1.25 x 10^6 cells/mL into LoBase Aurora COC 1,536-well plates (black walled, clear bottom) with a bottle-valve solenoid-based dispenser (Aurora) to obtain 5,000 cells/well. […] Fluorescence was detected by excitation of the fluorophores with a 488-nm laser on an Acumen Explorer (TTP Lab Tech). […] Cells were detected using channel 3 (575- 640 nm) with 5-um width and 100-um depth filters. The ratio of the total intensity in PMT channel 1 over total intensity of channel 3 was also calculated. […]
Potency is read from the fitted curve at half-maximal effect.

As for `COc1cc2c(cc1OC)[C@@H]1C(=O)c3ccc4c(c3O[C@@H]1CO2)C[C@H](C(C)C)O4`, the Potency was 0.0499 µM (active).
For `O=C(Nc1cccc(Cl)c1)OC1CN2CCC1CC2` (configuration not stated) the value was 8.88 µM (active).
